# Compound activity: PubChem, National Center for Advancing Translational Sciences (NCATS)
# Sfp PPTase inh: blocks B. subtilis Sfp PPTase activity; AID 1490; 310,000 tested, 3.5% active; Potency, µM, for inactives: largest response in the series, negative = inhibition, actives largely listed as inhibitors; Q9F4F7; Biochemical Sfp PPTase activity, qHTS;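 note: the enzyme is Sfp with the accession as filed and its product quenches rhodamine fluorescence; 0% = enzyme reaction without inhibitor and -100% = no enzyme wells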
#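 Compounds were incubated with enzyme (final 15 nM) for 15 min at room temperature before substrate addition started the reaction. Fluorescence at 525 nm excitation, 598 nm emission was recorded immediately and after 30 minutes.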
# PLK1 PBD inh: PLK1 (human) polo-box domain binding inhibition | Potency, µM, without a hit: max response, negative = inhibition, actives largely listed as inhibitors | AID 720504 | 360,000 tested, 2.8% active | P53350 | Plk1 PBD binding of FITC phosphopeptide, fluorescence polarization; note: series mostly up to about 57 µM; nearly all actives have a fitted effect of over 65% in size
# Target sequence (P53350 whole entry, looked up, the tested form may be a part): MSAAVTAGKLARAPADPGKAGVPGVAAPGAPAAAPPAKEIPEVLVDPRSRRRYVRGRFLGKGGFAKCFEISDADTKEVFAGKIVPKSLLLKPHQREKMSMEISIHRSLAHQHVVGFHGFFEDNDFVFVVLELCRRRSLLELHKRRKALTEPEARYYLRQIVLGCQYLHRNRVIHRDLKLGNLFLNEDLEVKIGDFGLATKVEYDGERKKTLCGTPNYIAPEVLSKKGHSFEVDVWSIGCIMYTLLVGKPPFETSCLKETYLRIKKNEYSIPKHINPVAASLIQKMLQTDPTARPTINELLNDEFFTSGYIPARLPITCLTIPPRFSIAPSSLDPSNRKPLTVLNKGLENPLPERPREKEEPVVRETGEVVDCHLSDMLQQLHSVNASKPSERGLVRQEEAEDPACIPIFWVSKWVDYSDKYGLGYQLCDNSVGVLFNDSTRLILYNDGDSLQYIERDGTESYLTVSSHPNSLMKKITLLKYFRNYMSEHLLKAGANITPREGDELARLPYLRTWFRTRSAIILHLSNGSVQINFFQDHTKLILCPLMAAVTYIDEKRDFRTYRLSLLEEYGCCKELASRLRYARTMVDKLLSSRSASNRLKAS
# 12-LOX inh: blocks human arachidonate 12S-lipoxygenase. Potency, µM (highest dose often 108 µM), for inactives: at the highest dose activity change, negative = inhibition, most hits filed as inhibitors. 580,000 tested, 1.1% active. purified 12hLO, xylenol orange hydroperoxide absorbance
#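 Hydroperoxide product was detected by ferrous iron/xylenol orange as the 573 to 405 nm absorbance ratio. Arachidonic acid at 40 uM (final) was turned over for 30 min at room temperature by 150 nM human 12hLO, pH 7.0 Hepes buffer, after 15 min compound preincubation.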
# VDR inh: blocks the human vitamin D receptor; P11473; VDR-SRC2-3 peptide fluorescence polarization, 2 h; Potency, µM, for the others: max response, negative = inhibition, actives largely listed as inhibitors; 400,000 tested, 0.93% active; AID 504847
#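 Compounds are added to VDR with labelled SRC2-3 coactivator peptide and held 2 h at room temperature. Inhibition of the VDR–peptide interaction is then read as a change in fluorescence polarization.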
# * marks the source's active call; other numbers are inactive results; ? = inconclusive; nt = not tested or not shown; ! = not confirmed by another sample; [ ] = dose if it differs, or a comment. Compounds with a hit are over-represented: about 4.2% of the library has one in this group of screens. Calls come from the whole dose curve; as a rule, active = well fitted curve in the direction sought with a large enough effect; inconclusive = small, poorly fitted or top-dose-only effect, or another doubt; inactive = no such curve, though single readings can be large; an effect the other way counts as inactive or inconclusive. Unless noted, % is set by controls: 0 for no effect and ±100 for the full control effect; potency is the fitted concentration of half-maximal effect.
SMILES,Sfp PPTase inh,PLK1 PBD inh,12-LOX inh,VDR inh
CCCCn1nnnc1C(c1ccccc1)N1CCC2(CC1)C(=O)NCN2c1ccccc1 (configuration not stated),nt,-9.3%,-3.0%,nt
O=C(COc1ccccc1)N1CCN(CCN2C(=O)c3cccc4cccc(c34)C2=O)CC1,7.5%,16.8µM*,-7.6%,-11.8%
O=C(N/N=C/c1c(O)n(CCC2=CCCCC2)c(=S)[nH]c1=O)c1ccccc1,7.7%,?,28.2µM*,?
Cc1ccc(/C=C2\C(=O)NC(=O)N(Cc3ccccc3Cl)C2=O)o1,70.8µM*,0.844µM*,31.6µM*,105.2%
COc1ccc(-c2nc3ccccc3c(=O)n2-c2ccc(OC)cc2)cc1,-0.6%,-7.3%,-9.8%,-8.6%
COCCCn1c(N)c(C(=O)OCCOC)c2nc3ccccc3nc21,5.9%,-9.9%,-0.4%,-2.6%
CCc1ccc(CN2CCN(C(=O)Cc3ccccc3)CC2)cc1,?,3.6%,?,-8.3%
C[N+](C)(C)CC1CCC1,nt,nt,28.2µM*,nt
Cc1nc(-c2ccccc2Br)cc([C@H]2CN3CC[C@H]2C[C@@H]3CNC(=O)c2cccs2)n1,nt,nt,35.5µM*,nt
CCOC(=O)[C@]12Cc3ccc(C)cc3[C@H]1N(C1CCCCC1)C(=O)c1ccccc12,nt,2.99µM*,?,nt
CCN1C[C@]2(COC)[C@H](O)C[C@H](OC)[C@]34C1C([C@H](OC)[C@H]23)[C@]1(OC(C)=O)C2[C@@H](OC(=O)c3ccccc3)C(O)(C[C@H]24)[C@@H](OC)[C@@H]1O,30.7%,nt,-5.7%,-0.7%
C[n+]1c2cc(N)ccc2cc2ccc(N)cc21,-13.5%,0.67µM*,?,25.1µM*!
CCn1cc(S(=O)(=O)N2[C@H]3CC[C@@H]2c2cnc(-c4ccc(F)cc4)nc2C3)cn1,nt,nt,14.7%,nt
CC(C)CNC(=O)c1c(N)n(Cc2ccc3c(c2)OCO3)c2nc3ccccc3nc12,-19.7%,-28.3%,-16.4%,-13.3%
CN1/C(=C\C=Nc2ccccc2)C(C)(C)c2ccccc21,79.4µM*,2.0%,?,10.5%
COc1ccccc1NC(=O)N1C[C@@H]2C[C@H](C1)c1c(C3CCCCC3)ccc(=O)n1C2,nt,nt,10.2%[176 µM],nt
Cc1c(Cl)cccc1N1C(=O)NC(=O)/C(=C\c2cc(C)n(-c3cccc(C(=O)O)c3C)c2C)C1=O,-10.2%,26.7µM*,?,7.1%
CC(=O)c1c(C)n(CC2CCCO2)c2ccc(O)cc12 (configuration not stated),14.1%,2.3%,3.5%,-3.1%
O=[N+]([O-])c1cc(-n2cnnn2)c(O)c([N+](=O)[O-])c1,11.1%,-21.4%,?,-17.0%
N#CC1=C(N)Oc2n[nH]c(-c3cccs3)c2C1c1ccsc1 (configuration not stated),-3.3%,26.7µM*,?,7.9%
CN1C(=O)C(=Cc2cn(CC(=O)N3CCCC3)c3ccccc23)C(=O)N(C)C1=O,7.3%,26.7µM*,2.8%,-2.2%
C[C@]12COC(=O)C[C@@H]1CC[C@@H]1[C@H]2CC[C@@]2(C)[C@H]1CC[C@]2(C)O,nt,nt,-15.6%[57.4 µM],nt
C=CCn1cc(C=C2C(=O)NC(=O)NC2=O)c2ccccc21,-5.6%,7.6%,?,6.5%
C#CCOc1cc(C2C3=C(COC3=O)Nc3cc4c(cc32)OCO4)ccc1OC (configuration not stated),25.1%,-12.2%,31.0%,-0.5%
Cc1cc(C=C2C(=O)N(C)C(=S)N(C)C2=O)c(C)n1C1CCCCC1,?,?,?,-2.3%
SMILES,Sfp PPTase inh,PLK1 PBD inh,12-LOX inh,VDR inh
Clc1cccc(CN2CCCCC2c2cccnc2)c1 (configuration not stated),50.1µM*,-3.3%,-5.9%,9.6%
COc1ccc(CNCCc2c[nH]c3ccccc23)c(OC)c1OC,9.4%,7.0%,0.0%,7.3%
CC(=O)c1ccc(NC(=O)NC[C@H]2C[C@@H]3CCN2C[C@@H]3CN2CCOCC2)cc1,nt,nt,-12.6%[176 µM],nt
COc1cc2c(cc1OCc1ccccc1)N(C(=O)CCc1ccccn1)CC21CCN(C)CC1,nt,nt,4.5%,nt
Cc1ccc(N2C(=O)NC(=O)/C(=C/c3ccc(OC(=O)c4cccs4)cc3)C2=O)cc1,44.7µM*,9.47µM*,44.7µM*,?
COc1ccc(CNCCc2c(C)[nH]c3ccc(OC)cc23)c(F)c1,nt,nt,1.58µM*,nt
CCOC(=O)C(O)(c1ccc(N(CC)S(=O)(=O)c2ccc(C)cc2)cc1)C(F)(F)F (configuration not stated),8.0%,-2.2%,-6.7%,-21.1%
CN(C)S(=O)(=O)c1cc(NC(=O)COC(=O)Cc2ccccc2)ccc1Cl,6.1%,29.9µM*,17.2%,?
Cc1ccc(N2C(=O)NC(=O)/C(=C\c3cc(C)n(-c4ccc(C(=O)O)cc4)c3C)C2=O)cc1,-23.4%,?,?,-2.6%
C[C@]12CC[C@@H]3c4ccc(OC(=O)N(CCCl)CCCl)cc4CC[C@H]3[C@@H]1CC[C@@H]2O,-0.5%,nt,nt,50.1µM*
Cc1cc(C=C2C(=O)NC(=S)NC2=O)c(C)n1C1CCCC1,39.8µM*,?,?,-20.6%
O=C1NC(=O)C(=Cc2ccc(OCCOc3ccc([N+](=O)[O-])cc3)cc2)C(=O)N1,50.1µM*,2.67µM*,?,50.1µM*
c1ccc2c(NC3=NCCS3)cccc2c1,15.0%,-9.9%,-19.2%,5.3%
Cc1ccc(-c2csc(NC(CO)c3nc4ccccc4n3CCOCCO)n2)cc1 (configuration not stated),nt,21.2µM*,-1.2%,-12.1%
Cc1nc(-c2ccccc2Br)cc([C@H]2CN3CC[C@H]2C[C@@H]3CNC(=O)Nc2cccc(C#N)c2)n1,nt,nt,28.2µM*,nt
Cc1c(N=Nc2c(O)n(-c3ccc(Br)cc3)c(=O)[nH]c2=O)c(=O)n(-c2ccccc2)n1C,-27.7%,-6.7%,-53.4%,12.7%
Cc1ccc(S(=O)(=O)Oc2ccccc2C=C2C(=O)N(C)C(=O)N(C)C2=O)cc1,79.4µM*,6.7µM*,44.7µM*,?
c1ccc(CNCCc2ccc3c(c2)OCO3)nc1,-3.8%,-5.4%,2.6%[57.4 µM],9.6%
CN1CC[C@@]2(c3cccc(O)c3)Cc3nc4ccccc4cc3C[C@H]2C1,79.4µM*,nt,?,1.8%
Cc1c(OC(=O)N(C)C)ccc2c1O/C(=C\c1ccco1)C2=O,79.4µM*,-8.4%,?,19.4%
Cc1ccc(NC(=O)N(Cc2ccc3c(c2)OCO3)C2CCN(Cc3ccccc3)CC2)cc1C,nt,nt,1.1%,-5.0%
CCCCn1c(O)c(C(CC)=NCc2ccc3c(c2)OCO3)c(=O)[nH]c1=O,-0.2%,-4.7%,0.0%,-8.5%
CC(N)Cc1cn(Cc2ccccc2)c2ccccc12 (configuration not stated),4.7%,-13.6%,?,-16.0%
CN(C)C(=O)[C@H]1CN2CCC1C[C@@H]2Cn1cc(CSc2ccccc2)nn1 (some centres not stated),nt,nt,-3.9%[176 µM],nt
CN1CCc2cc(O)cc3c2C1Cc1ccc(O)c(O)c1-3 (configuration not stated),39.8µM*,nt,?,-20.2%
COc1cc(/C=C(\C)[N+](=O)[O-])c(OC)c2c1OCO2,nt,nt,-9.3%,nt
Cc1cc2c(cc(C(=O)N3CCC(C(=O)NC4CCCC4)CC3)n2Cc2c(F)cccc2Cl)o1,50.1µM*,-8.8%,-25.1%,-4.7%
CC1CCCC(NC(=O)CNC(=S)N2CC3CC(C2)c2cccc(=O)n2C3)C1C (configuration not stated),7.0%,-8.8%,-0.1%,0.0%
